Among all 150,000 compounds or so, about 540 (0.36%) showed an effect of 50% or more. This excerpt belongs to a sample that is enriched for strong results.
tested on: Plasmodium falciparum; assay: Primary screen in NF54 nanoGlo assay, in single point, at 2uM, 72h; a lower Z score goes with more inhibition; type: functional, Erythrocyte; conditions: timepoint 72 hour

SMILES	% Inhibition [%]	Z score
CN(CC(=O)NCc1ccco1)c1nnc(N2CCCC2=O)s1	73	-0.5
Cc1ccsc1C(=O)NCCNc1ncccn1	-7	0.93
FC(F)Oc1ccc(-c2c[n+](-c3cccc(C(F)(F)F)c3)c3n2CCCCC3)cc1	39	-3.9
Cc1cc(C)c(NC(=O)OCc2cccc3cccnc23)c(C)c1	88	-13.23
Cc1cc(C)c2nc(N3CCC(C(=O)NC4CCCCCC4)CC3)sc2c1	-8	1.22
CC[C@H](C)[C@@H](CN(C)C)NC(=O)CCc1ccncc1	20	-2.58
Cc1ccc(N2C(=O)c3ccccc3[C@@H]2c2c[nH]c3ccccc23)cc1	63	-5.25
Cc1ccccc1C(=O)N(Cc1ccc(F)cc1)c1cccc(CC(=O)NCCN2CCCC2)c1	6	-0.6
COc1ccc(CNCCC2C(C)CN(C)C(C)C2Cc2ccccc2)cc1 (configuration not stated)	55	-7.17
Cn1ccc(-c2nnc(NC(=O)C3CCCCC3)o2)n1	-10	1.57
CCn1c(-c2cc(NC(=O)c3ccncc3)[nH]n2)cc2ccc(OC)cc21	34	-3.83
c1ccc(-c2cc([C@@H]3NCCc4[nH]cnc43)on2)cc1	-4	0.56
COc1ccccc1N1CCN(C(=O)[C@H](C)n2ccnc2)CC1	-19	2.94
CC(C)(Oc1ccc(Cl)cc1)C(=O)Nc1c2c(nn1C(C)(C)C)CS(=O)(=O)C2	-14	2.68
Cc1ccccc1N1CCN(C(=O)CC[C@@H]2CN(Cc3ccccn3)CC[C@@H]2N2CCOCC2)CC1	2	-0.27
CN(Cc1cnc2ccccc2c1)c1cnn(C)c1	1	-0.16
COc1cccc(CN2C(=O)N[C@@](C)(C3CCN(C(=O)c4cccnc4OC)CC3)C2=O)c1OC	8	-1.05
NC(=NCCOc1ncc(Cl)cc1Cl)N1CCOCC1	-11	1.79
Cc1nn(-c2nc3ccccc3s2)c(O)c1C(c1ccc(Cl)c(Cl)c1)c1c(C)nn(-c2nc3ccccc3s2)c1O	-10	0.88
CCOc1ccc([C@@]2(O)CN3C=CC=CC3=[N+]2c2ccccc2)cc1	-39	4.59
O=C1c2ccccc2C(=O)N1Cc1nc(-c2cccnc2)no1	-9	1.34
Cn1nc(-c2nc(-c3ccc(F)cc3)no2)c2c1CCN(C(=O)c1cccc(Cl)c1)C2	66	-7.55
Nc1nn2cc(-c3cc4ccccc4o3)nc2c2ccccc12	-6	1.22
CC(C)(C)CCCC(=O)NCCn1cnnc1C1CC1	-7	1.32
COc1ccc(CN2C[C@H]3CC[C@@H](C2)N(CC=C(C)C)C3)cc1CN(C)C	-17	1.87
CC1=NN(c2ccccc2)C(=O)C12Cc1ccc(Cl)cc1N1CCCCC12 (configuration not stated)	8	-1.22
